High-throughput results (PubChem)
Compounds with a hit are over-represented: about 3.1% of the library has one in this group of screens.
Tau ThT inhib = blocks human tau fibril formation measured by thioflavin T. recombinant tau K18 P301L, heparin-induced fibrillization, ThT fluorescence. 2.1% of 270,000 active. P10636. Potency, µM (highest dose often 57.4 µM), inactives show at the top dose activity, negative = inhibition, actives largely listed as inhibitors; note: nearly all actives have a fitted effect of over 55% in size
Target sequence (P10636 561-689 P618L limits assumed): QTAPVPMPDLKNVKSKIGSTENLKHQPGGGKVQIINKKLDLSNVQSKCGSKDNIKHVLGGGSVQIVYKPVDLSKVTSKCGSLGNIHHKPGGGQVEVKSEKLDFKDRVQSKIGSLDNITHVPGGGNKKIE
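Heparin-induced (20 uM) aggregation of recombinant human K18 P301L tau, 15 uM unlabeled with 0.24 uM labeled, pH 7 acetate buffer, 6 hr at 37 C with compound. Fibrils quantified by 30 uM ThT fluorescence after 1 hr ambient incubation.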
Tau fibril FP = blocks human tau fibril formation measured by polarization; P10636; K18 P301L tau heparin fibrillization, Alexa594 FP, 6 h; 0.39% of 280,000 active; Potency, µM (series often up to 57.7 µM), without a hit: at the top dose activity, negative = inhibition, actives largely listed as inhibitors; AID 1468; note: nearly all actives have a fitted effect of over 55% in size
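Human K18 P301L fragment (15 uM unlabeled plus 0.24 uM Alexa 594-labeled) in 100 mM sodium acetate pH 7 with compound, aggregation induced by 20 uM heparin for 6 hr at 37 C. ThT (30 uM) added for 1 hr, then Alexa 594 FP read.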
TRb SRC2 PPI = disrupts binding of human TR beta to SRC2; Potency, µM (highest dose often 106 µM), without a hit: at the highest dose activity change, negative = inhibition, usual class: inhibitors; 0.065% of 280,000 active; AID 1469; P10828; TRbeta-SRC2 peptide binding, fluorescence polarization; receptor liganded with 1 µM T3;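 note: plate controls were bound peptide for no effect and peptide without receptor for full effect; nearly all actives have a fitted effect of over 50% in size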
Target sequence (P10828 whole entry, looked up): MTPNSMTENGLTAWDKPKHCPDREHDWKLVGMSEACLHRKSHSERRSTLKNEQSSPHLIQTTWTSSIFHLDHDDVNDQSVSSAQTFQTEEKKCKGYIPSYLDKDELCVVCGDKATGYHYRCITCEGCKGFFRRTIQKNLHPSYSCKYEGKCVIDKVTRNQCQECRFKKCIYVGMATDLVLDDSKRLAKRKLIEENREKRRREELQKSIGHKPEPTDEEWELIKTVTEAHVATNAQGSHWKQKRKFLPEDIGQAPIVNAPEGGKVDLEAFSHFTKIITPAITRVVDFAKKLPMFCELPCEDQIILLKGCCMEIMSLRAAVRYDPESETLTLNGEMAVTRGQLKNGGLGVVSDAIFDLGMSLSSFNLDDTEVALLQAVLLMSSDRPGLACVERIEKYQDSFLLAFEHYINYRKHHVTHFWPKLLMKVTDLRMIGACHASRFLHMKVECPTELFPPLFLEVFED
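A fluorescence polarization screen tested compounds at multiple concentrations against complex formation between 0.6 uM TRb ligand-binding domain and 20 nM Texas Red SRC2 peptide, with 1 uM T3 present; readout after 5 hr.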
TR SRC2 fluor cs = counter-screen for TRb-SRC2 inhibitors: fluorescence interference; TRb/SRC2 Texas Red total fluorescence interference; Potency, µM (top dose mostly 106 µM), for inactives: top-dose fluorescence change, negative = quenching; 0.29% of 280,000 active; AID 1479; active = well fitted curve in either direction with a large enough effect; inconclusive = small, poorly fitted or top-dose-only effect
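Flags fluorescent or light-absorbing compounds by total fluorescence, S + 2P, at 555 nm excitation and 632 nm emission. Mixture: 20 nM Texas Red SRC2 peptide, 0.6 uM human TRb LBD, 1 uM T3, 5% DMSO; compound exposure 5 h at ambient temperature.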
Tau fluor counter = counter-screen for tau fibril formation inhibitors | tau K18 P301L Alexa594 fluorescence, heparin fibrillization | Potency, µM (top dose mostly 57.7 µM), without a hit: at the top dose activity change, negative = decrease | 0.93% of 280,000 active; note: nearly all actives have a fitted effect of over 55% in size
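Human tau K18 P301L (15 uM unlabeled, 0.24 uM Alexa 594-labeled) in 100 mM sodium acetate pH 7 with 20 uM heparin, 6 hr at 37 C. ThT 30 uM added, 1 hr ambient; Alexa 594 FP and total fluorescence read at 555/632 nm.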
Active calls of the source: *; ? = inconclusive; / = no result shown; ! = not confirmed by another sample; [ ] = dose if it differs, or a comment. Unless noted, calls come from the whole dose curve; as a rule, active = well fitted curve in the direction sought with a large enough effect; inconclusive = small, poorly fitted or top-dose-only effect, or another doubt; inactive = no such curve, though single readings can be large; an effect the other way counts as inactive or inconclusive. Unless noted, % is set by controls: 0 for no effect and ±100 for the full control effect; potency is the fitted concentration of half-maximal effect.

SMILES | Tau ThT inhib | Tau fibril FP | TRb SRC2 PPI | TR SRC2 fluor cs | Tau fluor counter
Cc1cccc(-n2c(O)c(C=Nc3cccc(O)c3)c3ccccc3c2=O)n1 | -13% | -2% | 7% | 0% | -20%
CNC(=S)NCC(O)c1ccc([N+](=O)[O-])cc1 (stereo unspecified) | -3% | -2% | 2% | -2% | -1%
COc1cc(/C=C2\SC(N)=NC2=O)ccc1OCC(=O)Nc1ccc(C)cc1 | ? | ? | -3% | 0% | -22%
O=S(=O)(Nc1ccc(-c2csc(-c3ccccc3)n2)cc1)c1ccccc1 | 1% | ? | 8% | -3% | ?
Fc1ccc(Nc2nc(-c3ccncc3)cs2)cc1 | ? | 6% | 7% | -5% | -19%
O=C1CC(c2ccco2)CC(O)=C1C=Nc1cc(Cl)ccc1O (stereo unspecified) | ? | -3% | 1% | -21% | -28%
CCN1CCSc2ccc(C(=O)NC(C)c3ccccc3)cc21 (stereo unspecified) | -13% | 3% | -10% | -2% | ?
O=C1c2ccccc2-c2c1cccc2C(=O)N1CCCCC1 | -11% | -3% | 3% | -2% | -12%
CCOC(=O)c1ccc(N2CSC3=C(C#N)C(c4cccs4)CC(=O)N3C2)cc1 (stereo unspecified) | ? | ? | 1% | 0% | -15%
CCCCC1=CC2=C(OC(C)=O)C(=O)C(C)(OC(=O)C3CCCC3)C(=O)C2=CO1 (stereo unspecified) | 28µM* | ? | 8% | -1% | ?
COc1cc2c(cc1NC(=O)CSCC(=O)O)oc1ccccc12 | -4% | 5% | 0% | -7% | -4%
CCN(CC)c1ccc(/C=C2\C(=O)N(c3nnc(C)c(=O)[nH]3)N=C2C)cc1 | 7.9µM* | ? | 2% | -5% | 6%
CC(=O)c1ccc(S(=O)(=O)N2CCCC2)cc1 | ? | -8% | -4% | -6% | -14%
CCOc1cc(/C=C(/C#N)C(=O)Nc2ccc(O)cc2)cc(Br)c1O | 8.9µM* | 13% | -1% | -17% | ?
O=C(N/N=C/c1cccc(Oc2ccc([N+](=O)[O-])cc2[N+](=O)[O-])c1)c1cncc(Br)c1 | ? | 4% | 0% | 4% | 8.9µM*[quencher]
COC(=O)c1ccc(NS(=O)(=O)c2ccc3[nH]c4c(c3c2)CCCC4)cc1 | 1% | -14% | -5% | 28µM*[quencher] | 10µM*[quencher]
COc1ccc(Nc2nc(Cl)nc(NCCO)n2)cc1 | 2% | 5% | 9% | -6% | 7%
O=C(c1ccccc1F)N1c2nc(-c3ccco3)nn2C2(CCCCC2)[C@@H]2CCCC[C@@H]21 | -6% | -2% | -6% | ? | -5%
O=C(NCc1ccccc1)c1nc(-c2ccc(Cl)cc2)n2c1CCCCC2 | -3% | -5% | -4% | 20µM*[quencher] | 0%
COC(=O)c1ccc2nc(C)cc(Nc3ccc(N(C)C)cc3)c2c1 | ? | -2% | 4% | -5% | ?
COc1ccc(N=C2O/C(=C/c3sc(=S)n(CC4CCCO4)c3O)N=C2C#N)cc1 (stereo unspecified) | 10µM* | -12% | 10% | 5% | 13µM*[quencher]
CCOc1ccc(S(=O)(=O)N2CCN(Cc3nc4ccc(C)cc4o3)CC2)cc1 | -4% | 13% | 1% | -1% | -11%
Cc1ccc(Nc2c([N+](=O)[O-])ccc3c2=NC2(CCCCC2)N=3)cc1 | 16µM* | -11% | -11% | -3% | ?
Cc1cccc(/C=C2\CCC(=C3SCCCS3)C2=O)c1 | 1.4µM* | -5% | -10% | -4% | -22%
Cc1ccc(Oc2cc(NC(=O)CCCn3nc([N+](=O)[O-])cc3C)cc([N+](=O)[O-])c2)cc1 | -7% | 3% | -4% | 1% | 10µM*[quencher]
SMILES | Tau ThT inhib | Tau fibril FP | TRb SRC2 PPI | TR SRC2 fluor cs | Tau fluor counter
COC(=O)c1ccc(NC(=S)Nc2ccc(O)cc2)cc1 | -15% | 1% | -14% | 2% | -13%
O=C1NC(=O)[C@@H]2C3c4ccccc4C=CN3[C@H](C(=O)c3cccs3)[C@H]12 (stereo partly specified) | 28µM* | ? | -1% | 3% | -26%
Cc1ccc(S(=O)(=O)NNC(=O)C(=O)NNS(=O)(=O)c2ccc(C)cc2)cc1 | 5% | 8% | -2% | -2% | 3%
CC(C)(C)C(=O)c1sc(Nc2ccccc2)nc1N | ? | 19% | -9% | -4% | ?
O=C(NCc1ccc(Cl)cc1Cl)c1cccc(N2CCCS2(=O)=O)c1 | -12% | 3% | -3% | -7% | -29%
Nc1ccc2nc(SCc3ccccc3F)sc2c1 | / | ? | -3% | -1% | 0.56µM*[quencher]
O=C(O)c1cc(N/N=C/C(Cl)=C/c2ccccc2)ccc1Cl | 14µM* | -4% | -4% | -3% | -29%
CCCCN(Cc1cc2cc(C)ccc2[nH]c1=O)C(=O)c1cccc(Cl)c1 | -1% | -4% | -8% | 9% | 4%
Cc1ccc(C(=O)OCC(=O)c2c[nH]c3ccccc23)cc1 | 1% | 4% | -3% | 0% | -6%
CCn1cc(C(=O)NCCCN2CCN(C)CC2)c(=O)c2cc(S(=O)(=O)N3CCc4ccccc4C3)ccc21 | 2% | -1% | 3% | -1% | -2%
CC(=O)c1ccc(N2CCN(C(=O)Nc3ccc(C(C)C)cc3)CC2)cc1 | ? | -6% | -2% | 0.032µM*![quencher] | ?
N#Cc1c(N)oc(-c2ccc3c(c2)OCO3)c1-c1ccc2c(c1)OCO2 | ? | 12% | 5% | -2% | 28µM*[quencher]
COc1ccc(OCC(=O)NNc2c3ccccc3nc3ccccc23)cc1 | 6.3µM* | ? | -2% | -8% | 16µM*[quencher]
O=C(CSc1cccs1)Nc1ccc(Cl)cc1 | -7% | -4% | 2% | 0% | -16%
Cc1cccc(N2C(S)=C(C#N)C(=O)NC23CCCCC3)c1 | 32µM* | ? | 2% | -2% | -25%
COc1cc(C(O)CO)ccc1O (stereo unspecified) | -3% | -2% | 1% | -13% | -2%
CC(/C=C1\SC(=S)N(CCCC(=O)Nc2ccc(C(=O)O)cc2)C1=O)=C\c1ccccc1 | 14µM* | -12% | -1% | 1% | -14%
COc1cccc(NC(=O)NC2(C(F)(F)F)Oc3ccccc3O2)c1 | ? | 5% | -8% | 1% | 18µM*[quencher]
Cc1ccc(CN(Cc2ccco2)C(=O)c2oc3c(C)c(C)ccc3c2C)cc1 | -15% | 0% | -3% | 6% | -6%
Cc1ccc(Sc2cc(NCCCO)c([N+](=O)[O-])c3nonc23)cc1 | / | -16% | 2% | -3% | -31%
COC(=O)c1c(-c2ccccc2)c(-c2ccccc2)nn(C)c1=O | -8% | 0% | -1% | 0% | -6%
Cc1ccccc1N1C(=O)C(Cl)=C(N2CCCCCC2)C1=O | ? | ? | 1% | -4% | -25%
Cc1cc(C(=O)COC(=O)c2ccc(N)c([N+](=O)[O-])c2)c(C)n1-c1ccc2c(c1)OCO2 | ? | 2% | 0%[53 µM] | -2%[53 µM] | ?
O=C(/C=C/c1ccc(Cl)c([N+](=O)[O-])c1)Nc1ccc(N2CCCC2)cc1 | 0.89µM* | -4% | -14% | -1% | 18µM*[quencher]
